DUSP3 inh = inhibitors of human VHR1 phosphatase (DUSP3). recombinant VHR phosphatase, colorimetric substrate read-out. inhibition, % at 20 µM. hit rate 0.7% among 50,000. AID 1992; in the data active = inhibition above about 60%
Target sequence (P51452 whole entry, looked up): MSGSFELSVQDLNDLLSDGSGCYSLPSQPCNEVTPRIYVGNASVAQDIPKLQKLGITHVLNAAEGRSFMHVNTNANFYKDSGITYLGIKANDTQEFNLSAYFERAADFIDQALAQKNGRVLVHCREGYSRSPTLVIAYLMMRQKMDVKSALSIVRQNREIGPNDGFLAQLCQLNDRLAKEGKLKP
Starred values were filed as active, the others as inactive. Only a selection was taken, and hits are over-represented in it overall.

SMILES	DUSP3 inh
COc1ccc(OC)c(C2NC(=S)NC(C)=C2C(=O)Nc2ccc(C)cc2)c1 (stereo not given)	-2
COc1ccccc1C/C(N)=N/OC(=O)c1ccco1	96*
O=C(O)C1Nc2c(C(=O)N3CCCC3)cccc2C2C=CCC12 (stereo not given)	-1
COc1ccc(NC(=O)COc2ccc3ccccc3c2)c(OC)c1	6
COc1ccccc1CN1CCN(Cc2ccccn2)CC1	20
COc1ccc(NC(=O)C2C3CCC4C(CCC32)C4(Cl)Cl)cc1 (stereo not given)	-11
CCC(=O)N1c2ccc3ccccc3c2C2C=CCC2C1c1ccc(F)cc1 (stereo not given)	8
Cc1ccc(S(=O)(=O)N/N=C/C=C/c2ccc(N(C)C)cc2)cc1[N+](=O)[O-]	-8
O=C(O)C1C(C(=O)Nc2ccccc2)C2C=CC1C21CC1 (stereo not given)	-18
COc1ccc(C2Nc3ccc(C(=O)c4ccccc4)cc3NC3=C2C(=O)CCC3)c(OC)c1 (stereo not given)	68*
CCCOc1cccc(C(=O)Nc2cccc(C(=O)Nc3ccccc3C(=O)O)c2)c1	-12
COc1cccc(-n2c(O)c(C=Nc3cc(OC)c(OC)c(OC)c3)c(=O)[nH]c2=O)c1	-9
CC1=C(C(=O)OCCCc2ccccc2)C(c2c(F)cccc2Cl)CC(=O)N1 (stereo not given)	8
NC(=O)C1CCN(C(=O)c2ccccc2Br)CC1	-19
C=CCN1C(=O)/C(=C\c2ccc(OCc3ccc(F)cc3)c(OCC)c2)C(=O)NC1=S	75*
Cc1ccc(CSCCNC(=O)c2ccc(CN(c3cccc(Cl)c3)S(C)(=O)=O)cc2)cc1	-4
Cc1cccc(NC(=O)C2CC2(c2ccccc2)c2ccccc2)c1C (stereo not given)	5
COc1cccc(OC)c1C(=O)Nc1ccc2ccccc2c1	-12
COc1ccc(-c2cc(C(=O)NCCc3ccccc3)c3ccccc3n2)c(OC)c1	102*
Cc1ccc(C)n1-c1cc(C(=O)O)cc(C(=O)O)c1	26
Cc1ccccc1-n1c(O)c(C=NCCCn2ccnc2)c(=O)[nH]c1=O	-5
CCCn1c(/C=C(/OC(=O)c2ccccc2)c2ccccc2)nc2ccccc21	-14
Cc1ccc(C2=C/C(=C\c3cc([N+](=O)[O-])ccc3Cl)C(=O)O2)cc1	7
COc1ccc(OC)c2c1C(=O)c1ccccc1C2=O	94*
O=C(COc1ccc(Cl)cc1)Nc1nc(-c2ccc(Cl)cc2)cs1	2
SMILES	DUSP3 inh
CCN1C(=O)/C(=C/c2ccc(C)o2)C(=O)NC1=S	37
Nc1nc2nc(C(F)(F)C(F)(F)C(F)(F)C(F)(F)F)cc(=O)n2[nH]1	-17
CCCCn1c(N)c(C(=O)OCC)c2nc3ccccc3nc21	-17
Cc1ccc(-c2csc(N)c2C(=O)OC(C)C)cc1C	84*
CCOc1ccc(S(=O)(=O)N(CC(=O)NC2CCCCC2)c2ccc(C)cc2)cc1	90*
COc1cccc(CN2CCN(Cc3ccccn3)CC2)c1	10
O=C(NCc1ccncc1)c1ccc(Br)o1	3
CCOc1cccc(=O)c2c(C)[nH]c(C)c12	75*
Cc1csc(NC(=O)c2ccc(Cl)cc2[N+](=O)[O-])n1	22
COc1ccc(C2CC(=O)C3=C(C2)Nc2ccccc2NC3c2ccc(C)o2)cc1 (stereo not given)	94*
O=C1C2C(c3ccc([N+](=O)[O-])cc3)OC3(C(=O)c4ccccc4C3=O)C2C(=O)N1c1ccc(Cl)cc1 (stereo not given)	-12
COc1ccc(/C(N)=N/OC(=O)c2cccc(F)c2)cc1	-16
CCOC(=O)c1c(C)nn(Cc2ccccc2)c1N	6
N/C(=N\OC(=O)Cc1ccc(Cl)cc1)c1ccccc1	-6
CCOc1ccc(Nc2nc(-c3sc(NC(=O)CC)nc3C)cs2)cc1	4
COc1ccc2c(c1)C1C=CCC1C(C(=O)O)N2 (stereo not given)	23
COc1ccc(N2C(=O)NC(=O)/C(=C/c3ccc(-c4cccc([N+](=O)[O-])c4)o3)C2=O)cc1	-5
COc1ccc(-c2csc(-c3cc4ccccc4oc3=O)n2)cc1	1
CCOc1ccc(C(=O)Nc2cc(OC)ccc2OC)cc1Br	-5
O=C(Nc1ccc(Cl)cc1)C1CC(=O)N(c2ccc(Br)cc2)C1 (stereo not given)	6
O=C1NC(=S)N(c2cccc(Br)c2)C(=O)/C1=C/c1ccc(O)c(Cl)c1	-5
Cc1cccc(NC(=O)c2cc(-c3cccs3)nc3ccccc23)c1	-11
N#C/C(=C\c1ccc(-c2ccc(Cl)c(Cl)c2)o1)C(N)=O	70*
Cc1ccc(-c2csc(N)c2C(=O)OC(C)C)cc1	52
COc1ccccc1-n1cnc2cc(NC(C)=O)ccc21	-6
NC(=O)c1c(-c2ccc(Cl)cc2)csc1N	67*
Cc1ccc(C(=O)N/C(=C\c2ccc(Cl)cc2)C(=O)NCC(C)C)cc1	-12
COc1ccc(OC)c(COc2ccc(-c3nc4sc5c(c4c(=O)[nH]3)CCCC5)cc2)c1	-13
Cc1ccc(-c2csc(Nc3ccc(O)cc3)n2)c(C)c1	56
O=C1c2cccc3ccc(I)c(c23)C(=O)N1Oc1ccc([N+](=O)[O-])cc1[N+](=O)[O-]	-16

High-throughput results: PubChem, Sanford-Burnham Center for Chemical Genomics
